Experimental data taken from publication PMC7862700, “An all-to-all approach to the identification of sequence-specific readers for epigenetic DNA modifications on cytosine”.

What was measured:
Test in all cases: DAPPL (digital affinity profiling via proximity ligation, sequencing); 10 mM Tris-HCl pH 7.5, 50 mM NaCl, 1 mM DTT, 4% glycerol, room temperature, 30 min; GST-TFs on glutathione beads, 16-mer random dsDNA library, 0.1% formaldehyde crosslink after washing; high values mean tight binding
FLI1 = molecular target: T1, FLI1 (Homo sapiens, UniProt Q01543 1-452); settings: protein: recombinant; tags: N-terminal GST; dsDNA, one strand shown
T1 sequence: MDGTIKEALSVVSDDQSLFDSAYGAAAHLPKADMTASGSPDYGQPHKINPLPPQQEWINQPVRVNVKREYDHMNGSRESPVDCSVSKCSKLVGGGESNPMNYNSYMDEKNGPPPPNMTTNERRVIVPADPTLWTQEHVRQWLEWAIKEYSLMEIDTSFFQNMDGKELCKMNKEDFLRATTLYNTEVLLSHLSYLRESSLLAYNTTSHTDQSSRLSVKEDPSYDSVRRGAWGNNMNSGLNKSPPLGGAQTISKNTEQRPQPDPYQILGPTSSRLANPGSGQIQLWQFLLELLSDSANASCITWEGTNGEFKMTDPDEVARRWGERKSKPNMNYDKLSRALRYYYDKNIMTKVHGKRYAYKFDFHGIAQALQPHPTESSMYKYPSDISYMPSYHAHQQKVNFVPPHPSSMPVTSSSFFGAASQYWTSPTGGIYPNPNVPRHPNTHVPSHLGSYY
Procedure, shortened: (§1)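 Human transcription factors fused to GST were expressed in yeast, captured on glutathione beads, given DNA barcodes and pooled with a GST-only negative control. Pools were incubated with 200 nmole of a 16-mer random double-stranded DNA library in Tris/NaCl/DTT/glycerol buffer at room temperature for 30 min. They were then washed, crosslinked with 0.1% formaldehyde, proximity-ligated (BsaI/T4 ligase, 1 h, 37 °C), PCR-amplified and sequenced on an Illumina NextSeq500. Binding signal is each 6-mer's read frequency for a factor divided by its frequency for the GST control.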

ELK1 = molecular target: T2, ELK1 (Homo sapiens, UniProt P19419 1-428); settings: protein: recombinant; tags: N-terminal GST; dsDNA, one strand shown
T2 sequence: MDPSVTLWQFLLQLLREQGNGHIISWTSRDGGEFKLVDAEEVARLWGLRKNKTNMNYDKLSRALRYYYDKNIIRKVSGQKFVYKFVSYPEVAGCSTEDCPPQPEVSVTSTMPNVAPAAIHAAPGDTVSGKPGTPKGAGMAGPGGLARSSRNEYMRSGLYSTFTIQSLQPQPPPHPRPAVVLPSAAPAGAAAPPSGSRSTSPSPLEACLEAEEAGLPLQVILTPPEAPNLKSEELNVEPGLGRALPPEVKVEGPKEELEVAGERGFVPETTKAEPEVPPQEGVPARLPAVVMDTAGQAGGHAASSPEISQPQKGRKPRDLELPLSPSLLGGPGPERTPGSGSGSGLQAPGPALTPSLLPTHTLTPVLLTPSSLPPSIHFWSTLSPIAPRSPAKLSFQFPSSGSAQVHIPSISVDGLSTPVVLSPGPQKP
Procedure, shortened: as §1

GABPA = molecular target: T3, GABPA (Homo sapiens, UniProt Q06546 1-454); settings: protein: recombinant; tags: N-terminal GST; dsDNA, one strand shown
T3 sequence: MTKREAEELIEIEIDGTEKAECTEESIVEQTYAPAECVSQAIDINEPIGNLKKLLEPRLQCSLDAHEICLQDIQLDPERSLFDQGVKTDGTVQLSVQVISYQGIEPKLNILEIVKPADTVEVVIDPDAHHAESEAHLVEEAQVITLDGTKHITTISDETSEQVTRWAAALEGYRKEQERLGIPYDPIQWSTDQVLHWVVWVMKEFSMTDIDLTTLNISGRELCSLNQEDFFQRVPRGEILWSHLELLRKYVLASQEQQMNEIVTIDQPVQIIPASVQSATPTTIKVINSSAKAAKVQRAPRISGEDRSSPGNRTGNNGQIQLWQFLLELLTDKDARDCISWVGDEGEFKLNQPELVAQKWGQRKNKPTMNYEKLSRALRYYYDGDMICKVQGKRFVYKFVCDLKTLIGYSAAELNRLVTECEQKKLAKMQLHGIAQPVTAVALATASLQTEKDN
Procedure, shortened: as §1

ERG = molecular target: T4, ERG (Homo sapiens, UniProt P11308 1-479); settings: protein: recombinant; tags: N-terminal GST; dsDNA, one strand shown
T4 sequence: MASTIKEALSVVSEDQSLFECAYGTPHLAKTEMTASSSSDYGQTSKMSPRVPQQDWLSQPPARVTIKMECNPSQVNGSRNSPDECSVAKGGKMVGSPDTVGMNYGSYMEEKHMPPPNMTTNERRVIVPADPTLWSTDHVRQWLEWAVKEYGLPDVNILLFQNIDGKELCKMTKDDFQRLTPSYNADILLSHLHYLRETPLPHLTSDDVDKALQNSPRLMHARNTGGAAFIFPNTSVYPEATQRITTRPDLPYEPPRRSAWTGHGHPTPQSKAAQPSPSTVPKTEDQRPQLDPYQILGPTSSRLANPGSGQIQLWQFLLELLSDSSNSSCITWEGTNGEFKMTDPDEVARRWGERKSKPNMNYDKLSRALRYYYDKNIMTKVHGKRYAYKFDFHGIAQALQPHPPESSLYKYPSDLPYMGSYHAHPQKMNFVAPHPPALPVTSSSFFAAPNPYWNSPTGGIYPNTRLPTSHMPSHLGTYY
Procedure, shortened: as §1

ELF1 = ELF1 (Homo sapiens, UniProt P32519 1-619); settings: protein: recombinant; tags: N-terminal GST; dsDNA, one strand shown
Procedure, shortened: as §1

EHF = molecular target: T5, EHF (Homo sapiens, UniProt Q9NZC4 1-300); settings: protein: recombinant; tags: N-terminal GST; dsDNA, one strand shown
T5 sequence: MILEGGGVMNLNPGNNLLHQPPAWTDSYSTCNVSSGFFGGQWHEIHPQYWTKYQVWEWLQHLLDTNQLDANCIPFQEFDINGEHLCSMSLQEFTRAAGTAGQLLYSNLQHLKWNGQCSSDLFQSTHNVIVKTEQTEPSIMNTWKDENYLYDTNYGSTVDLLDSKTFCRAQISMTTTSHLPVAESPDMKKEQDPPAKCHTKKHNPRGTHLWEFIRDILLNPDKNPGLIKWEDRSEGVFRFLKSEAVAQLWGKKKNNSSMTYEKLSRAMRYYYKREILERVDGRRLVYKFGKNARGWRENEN
Procedure, shortened: as §1

SPI1 = SPI1 (Homo sapiens, UniProt P17947 1-270); settings: protein: recombinant; tags: N-terminal GST; dsDNA, one strand shown
Procedure, shortened: as §1

SPIB = SPIB (Homo sapiens, UniProt Q01892 1-262); settings: protein: recombinant; tags: N-terminal GST; dsDNA, one strand shown
Procedure, shortened: as §1

ELK3 = molecular target: T6, ELK3 (Homo sapiens, UniProt P41970 1-407); settings: protein: recombinant; tags: N-terminal GST; dsDNA, one strand shown
T6 sequence: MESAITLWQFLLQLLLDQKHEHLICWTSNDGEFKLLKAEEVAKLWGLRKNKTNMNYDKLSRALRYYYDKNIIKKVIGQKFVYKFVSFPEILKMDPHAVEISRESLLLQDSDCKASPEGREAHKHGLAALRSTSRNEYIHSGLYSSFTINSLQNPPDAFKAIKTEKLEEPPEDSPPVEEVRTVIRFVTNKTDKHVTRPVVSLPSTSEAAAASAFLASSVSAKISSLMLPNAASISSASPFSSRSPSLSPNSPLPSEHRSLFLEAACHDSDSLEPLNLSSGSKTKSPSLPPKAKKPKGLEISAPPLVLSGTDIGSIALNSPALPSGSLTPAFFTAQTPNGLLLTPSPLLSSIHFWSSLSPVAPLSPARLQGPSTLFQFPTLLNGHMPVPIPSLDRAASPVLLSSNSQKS
Procedure, shortened: as §1

FEV = molecular target: T7, FEV (Homo sapiens, UniProt Q99581 1-238); settings: protein: recombinant; tags: N-terminal GST; dsDNA, one strand shown
T7 sequence: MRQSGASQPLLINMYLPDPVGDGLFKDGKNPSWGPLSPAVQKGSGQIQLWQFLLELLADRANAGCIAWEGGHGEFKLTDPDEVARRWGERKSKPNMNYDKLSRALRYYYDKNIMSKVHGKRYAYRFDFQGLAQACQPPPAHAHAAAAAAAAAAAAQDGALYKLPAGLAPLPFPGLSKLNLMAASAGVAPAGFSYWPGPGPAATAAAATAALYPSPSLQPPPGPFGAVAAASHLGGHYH
Procedure, shortened: as §1

ETV5 = ETV5 (Homo sapiens, UniProt P41161 1-510); settings: protein: recombinant; tags: N-terminal GST; dsDNA, one strand shown
Procedure, shortened: as §1

HSF1 = HSF1 (Homo sapiens, UniProt Q00613 1-529); settings: protein: recombinant; tags: N-terminal GST; chain copies: 3; dsDNA, one strand shown
Procedure, shortened: as §1

SPIC = molecular target: T8, SPIC (Homo sapiens, UniProt Q8N5J4 1-248); settings: protein: recombinant; tags: N-terminal GST; dsDNA, one strand shown
T8 sequence: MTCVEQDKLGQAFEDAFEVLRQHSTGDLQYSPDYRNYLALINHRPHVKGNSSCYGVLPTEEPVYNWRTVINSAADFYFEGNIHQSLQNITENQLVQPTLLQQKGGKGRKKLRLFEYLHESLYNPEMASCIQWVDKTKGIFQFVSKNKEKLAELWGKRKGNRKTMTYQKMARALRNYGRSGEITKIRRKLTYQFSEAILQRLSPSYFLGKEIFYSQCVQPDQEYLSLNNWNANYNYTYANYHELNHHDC
Procedure, shortened: as §1

ELF4 = ELF4 (Homo sapiens, UniProt Q99607 1-663); settings: protein: recombinant; tags: N-terminal GST; dsDNA, one strand shown
Procedure, shortened: as §1

ELK4 = molecular target: T9, ELK4 (Homo sapiens, UniProt P28324-2 1-405); settings: protein: recombinant; tags: N-terminal GST; dsDNA, one strand shown
T9 sequence: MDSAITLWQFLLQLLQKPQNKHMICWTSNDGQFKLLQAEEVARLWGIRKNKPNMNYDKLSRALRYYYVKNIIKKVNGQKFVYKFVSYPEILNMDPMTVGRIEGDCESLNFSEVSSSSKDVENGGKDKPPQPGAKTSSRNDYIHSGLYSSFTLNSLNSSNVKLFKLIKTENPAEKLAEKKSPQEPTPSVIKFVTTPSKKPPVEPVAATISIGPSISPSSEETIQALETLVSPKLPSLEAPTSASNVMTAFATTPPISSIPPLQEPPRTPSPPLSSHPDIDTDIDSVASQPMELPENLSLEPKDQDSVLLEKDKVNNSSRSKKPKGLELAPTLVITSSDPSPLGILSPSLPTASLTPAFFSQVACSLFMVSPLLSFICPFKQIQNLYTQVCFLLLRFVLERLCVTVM
Procedure, shortened: as §1

ETV2 = molecular target: T10, ETV2 (Homo sapiens, UniProt O00321 1-342); settings: protein: recombinant; tags: N-terminal GST; dsDNA, one strand shown
T10 sequence: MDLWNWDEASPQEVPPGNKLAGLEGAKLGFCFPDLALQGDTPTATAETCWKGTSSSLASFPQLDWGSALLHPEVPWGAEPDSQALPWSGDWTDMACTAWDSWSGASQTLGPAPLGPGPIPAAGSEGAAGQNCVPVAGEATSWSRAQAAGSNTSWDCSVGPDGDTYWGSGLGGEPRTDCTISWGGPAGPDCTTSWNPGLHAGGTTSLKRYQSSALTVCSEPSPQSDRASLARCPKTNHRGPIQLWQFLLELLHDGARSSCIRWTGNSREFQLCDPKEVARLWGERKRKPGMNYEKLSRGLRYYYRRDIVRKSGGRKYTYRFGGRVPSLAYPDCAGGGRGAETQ
Procedure, shortened: as §1

ELF3 = molecular target: T11, ELF3 (Homo sapiens, UniProt P78545 1-371); settings: protein: recombinant; tags: N-terminal GST; dsDNA, one strand shown
T11 sequence: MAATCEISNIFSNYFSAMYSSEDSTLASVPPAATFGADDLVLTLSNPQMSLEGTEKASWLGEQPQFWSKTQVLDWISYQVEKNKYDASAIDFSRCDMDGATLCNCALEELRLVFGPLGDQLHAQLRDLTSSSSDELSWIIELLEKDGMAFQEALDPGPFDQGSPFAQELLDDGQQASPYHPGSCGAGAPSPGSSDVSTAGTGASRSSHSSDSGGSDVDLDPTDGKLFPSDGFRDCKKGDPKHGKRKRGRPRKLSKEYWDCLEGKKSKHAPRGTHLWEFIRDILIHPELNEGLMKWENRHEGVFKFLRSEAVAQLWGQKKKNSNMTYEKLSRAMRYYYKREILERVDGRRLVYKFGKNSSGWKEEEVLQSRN
Procedure, shortened: as §1

CRX = CRX (Homo sapiens, UniProt O43186 1-299); settings: protein: recombinant; tags: N-terminal GST; dsDNA, one strand shown
Procedure, shortened: as §1

ETV1 = ETV1 (Homo sapiens, UniProt P50549 1-477); settings: protein: recombinant; tags: N-terminal GST; dsDNA, one strand shown
Procedure, shortened: as §1

Chain of ELF1 (P32519 whole entry): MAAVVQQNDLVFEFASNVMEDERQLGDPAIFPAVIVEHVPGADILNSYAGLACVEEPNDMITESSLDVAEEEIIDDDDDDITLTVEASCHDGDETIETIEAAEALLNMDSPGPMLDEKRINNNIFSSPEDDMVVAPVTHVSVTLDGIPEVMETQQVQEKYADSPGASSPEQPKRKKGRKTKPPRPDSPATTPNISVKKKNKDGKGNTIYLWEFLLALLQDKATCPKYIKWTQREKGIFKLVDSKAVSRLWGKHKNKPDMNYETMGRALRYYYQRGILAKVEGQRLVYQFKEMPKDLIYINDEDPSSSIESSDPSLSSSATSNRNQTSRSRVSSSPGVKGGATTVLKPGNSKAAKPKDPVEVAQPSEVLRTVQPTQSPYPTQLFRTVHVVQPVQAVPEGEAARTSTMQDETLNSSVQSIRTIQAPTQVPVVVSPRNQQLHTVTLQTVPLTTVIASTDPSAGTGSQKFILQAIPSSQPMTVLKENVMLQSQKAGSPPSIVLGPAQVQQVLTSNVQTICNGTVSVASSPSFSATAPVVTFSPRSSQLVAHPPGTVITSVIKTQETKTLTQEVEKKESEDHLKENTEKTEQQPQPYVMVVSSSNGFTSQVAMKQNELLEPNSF
Chain of ELF4 (Q99607 whole entry): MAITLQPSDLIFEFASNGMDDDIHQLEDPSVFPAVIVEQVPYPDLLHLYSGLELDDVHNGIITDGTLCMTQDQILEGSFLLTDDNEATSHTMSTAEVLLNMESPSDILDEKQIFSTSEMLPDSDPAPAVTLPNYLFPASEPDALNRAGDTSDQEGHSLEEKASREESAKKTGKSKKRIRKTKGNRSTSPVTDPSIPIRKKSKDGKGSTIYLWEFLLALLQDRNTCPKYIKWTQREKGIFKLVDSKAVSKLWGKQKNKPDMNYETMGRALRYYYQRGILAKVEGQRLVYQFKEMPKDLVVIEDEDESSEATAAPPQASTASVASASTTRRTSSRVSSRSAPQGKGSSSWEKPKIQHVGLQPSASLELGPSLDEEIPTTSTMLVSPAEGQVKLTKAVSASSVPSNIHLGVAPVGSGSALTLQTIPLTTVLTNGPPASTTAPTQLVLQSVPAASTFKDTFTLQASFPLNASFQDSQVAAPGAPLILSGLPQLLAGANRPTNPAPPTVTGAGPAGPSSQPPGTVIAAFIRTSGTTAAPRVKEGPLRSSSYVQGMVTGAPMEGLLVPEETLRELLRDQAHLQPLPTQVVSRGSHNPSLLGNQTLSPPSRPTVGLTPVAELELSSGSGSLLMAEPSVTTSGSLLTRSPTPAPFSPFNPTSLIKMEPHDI
Chain of CRX (O43186 whole entry): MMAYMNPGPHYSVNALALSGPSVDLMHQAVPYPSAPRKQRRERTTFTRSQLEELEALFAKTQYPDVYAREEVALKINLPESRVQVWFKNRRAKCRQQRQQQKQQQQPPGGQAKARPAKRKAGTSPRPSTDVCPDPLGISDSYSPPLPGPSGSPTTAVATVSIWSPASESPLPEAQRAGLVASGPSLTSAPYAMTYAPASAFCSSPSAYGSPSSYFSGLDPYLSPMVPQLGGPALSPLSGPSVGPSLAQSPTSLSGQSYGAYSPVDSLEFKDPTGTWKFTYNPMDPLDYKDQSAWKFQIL
Chain of ETV5 (P41161 whole entry): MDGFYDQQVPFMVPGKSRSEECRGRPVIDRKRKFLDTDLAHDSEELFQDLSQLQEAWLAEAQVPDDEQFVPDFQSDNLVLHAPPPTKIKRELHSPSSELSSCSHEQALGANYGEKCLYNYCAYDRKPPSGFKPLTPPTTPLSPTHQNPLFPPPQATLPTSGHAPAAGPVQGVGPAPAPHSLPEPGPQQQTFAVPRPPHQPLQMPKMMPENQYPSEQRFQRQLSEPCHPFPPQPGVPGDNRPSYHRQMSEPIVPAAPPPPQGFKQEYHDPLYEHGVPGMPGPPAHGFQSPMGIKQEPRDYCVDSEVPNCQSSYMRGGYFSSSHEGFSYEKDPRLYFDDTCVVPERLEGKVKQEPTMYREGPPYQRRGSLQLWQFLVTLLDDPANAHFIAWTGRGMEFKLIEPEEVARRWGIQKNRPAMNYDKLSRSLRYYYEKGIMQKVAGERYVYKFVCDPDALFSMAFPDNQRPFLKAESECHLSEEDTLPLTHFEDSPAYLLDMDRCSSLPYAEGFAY
Chain of ETV1 (P50549 whole entry): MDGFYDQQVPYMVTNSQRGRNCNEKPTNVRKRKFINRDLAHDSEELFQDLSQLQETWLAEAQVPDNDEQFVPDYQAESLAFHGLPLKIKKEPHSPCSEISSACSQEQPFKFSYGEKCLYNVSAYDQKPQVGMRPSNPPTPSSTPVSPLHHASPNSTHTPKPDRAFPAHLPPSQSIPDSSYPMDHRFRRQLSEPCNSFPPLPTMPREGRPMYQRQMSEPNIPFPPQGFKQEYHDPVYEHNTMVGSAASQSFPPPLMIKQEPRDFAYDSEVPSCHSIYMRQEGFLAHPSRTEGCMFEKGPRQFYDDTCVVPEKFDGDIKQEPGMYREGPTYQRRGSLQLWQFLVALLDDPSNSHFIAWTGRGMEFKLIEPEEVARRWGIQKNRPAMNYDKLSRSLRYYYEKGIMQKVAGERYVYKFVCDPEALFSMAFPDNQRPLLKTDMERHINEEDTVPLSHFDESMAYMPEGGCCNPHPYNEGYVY
Chain of SPIB (Q01892 whole entry): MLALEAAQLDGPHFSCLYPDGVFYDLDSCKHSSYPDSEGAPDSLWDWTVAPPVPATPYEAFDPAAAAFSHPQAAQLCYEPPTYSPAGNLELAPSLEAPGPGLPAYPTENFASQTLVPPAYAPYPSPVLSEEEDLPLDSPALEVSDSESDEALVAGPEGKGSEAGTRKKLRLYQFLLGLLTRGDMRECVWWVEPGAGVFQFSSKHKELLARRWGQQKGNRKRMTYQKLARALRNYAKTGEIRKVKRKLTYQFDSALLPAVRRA
Chain of HSF1 (Q00613 whole entry): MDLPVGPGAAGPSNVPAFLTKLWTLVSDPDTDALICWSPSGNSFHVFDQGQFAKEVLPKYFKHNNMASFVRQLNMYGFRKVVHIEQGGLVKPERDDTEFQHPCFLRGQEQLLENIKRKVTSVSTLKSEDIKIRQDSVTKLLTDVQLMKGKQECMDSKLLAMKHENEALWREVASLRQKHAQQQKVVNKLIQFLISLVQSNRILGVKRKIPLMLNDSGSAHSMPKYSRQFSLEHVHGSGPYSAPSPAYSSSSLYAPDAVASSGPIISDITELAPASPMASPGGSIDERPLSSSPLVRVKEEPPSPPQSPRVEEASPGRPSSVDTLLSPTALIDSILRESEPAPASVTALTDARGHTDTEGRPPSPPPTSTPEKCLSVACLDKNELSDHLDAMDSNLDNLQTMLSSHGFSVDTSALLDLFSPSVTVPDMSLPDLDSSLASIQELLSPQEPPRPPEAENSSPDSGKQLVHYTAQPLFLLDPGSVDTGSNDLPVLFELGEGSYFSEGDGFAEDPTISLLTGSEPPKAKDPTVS

CAATAA
binding signal (FLI1): 1.12 fold enrichment (6-mer frequency, TF over GST control) | binding signal (ELK1): 1.07 fold enrichment (6-mer frequency, TF over GST control) | binding signal (GABPA): 1.25 fold enrichment (6-mer frequency, TF over GST control) | binding signal (ERG): 1.13 fold enrichment (6-mer frequency, TF over GST control) | binding signal (ELF1): 1.13 fold enrichment (6-mer frequency, TF over GST control) | binding signal (EHF): 1.15 fold enrichment (6-mer frequency, TF over GST control) | binding signal (SPI1): 1.14 fold enrichment (6-mer frequency, TF over GST control) | binding signal (SPIB): 1.11 fold enrichment (6-mer frequency, TF over GST control) | binding signal (ELK3): 1.2 fold enrichment (6-mer frequency, TF over GST control) | binding signal (FEV): 1.1 fold enrichment (6-mer frequency, TF over GST control) | binding signal (ETV5): 1.14 fold enrichment (6-mer frequency, TF over GST control) | binding signal (HSF1): 1.24 fold enrichment (6-mer frequency, TF over GST control) | binding signal (SPIC): 1.2 fold enrichment (6-mer frequency, TF over GST control) | binding signal (ELF4): 1.16 fold enrichment (6-mer frequency, TF over GST control) | binding signal (ELK4): 1.14 fold enrichment (6-mer frequency, TF over GST control) | binding signal (ETV2): 1.14 fold enrichment (6-mer frequency, TF over GST control) | binding signal (ELF3): 1.27 fold enrichment (6-mer frequency, TF over GST control) | binding signal (CRX): 1.46 fold enrichment (6-mer frequency, TF over GST control) | binding signal (ETV1): 1.11 fold enrichment (6-mer frequency, TF over GST control)
